# “And” between values parts separate entries of the source, which are not always exact repeats. Equal values may be shown once. The campaign covered roughly 5,500 compounds. About 2,000 (36%) were called active. Not shown: some 18% with an inconclusive outcome. The list shows a part of the results. Unmarked numbers belong to inactive results. Rule as the data show it: active = normalized growth mostly below about 0.91 (no sharp cut-off); inconclusive = no clear call, values can overlap the other calls; inactive = mostly above about 0.92.
# Assay: chemical genetic growth profiling, strain panel (AID 1159580);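 also: tested at 20 µM; growth read once vehicle control cultures reached saturation at 30 °C; 1 = growth at the plate median or of vehicle wells; lower values mean less growth of the strain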
# Conditions: S. cerevisiae deletion strains, growth OD
structure (smiles),measurement,setting,value
CC[n+]1c(-c2ccccc2)c2cc(N)ccc2c2ccc(N)cc21,normalized growth,"locus YAL013W, strain DEP1, active compounds read low",0.879 (active)
same,normalized growth,"locus YAL021C, strain ccr4, active compounds read low",0.918
same,normalized growth,"locus YAL026C, strain drs2, active compounds read low",0.966
same,normalized growth,"locus YAL030W, strain snc1, active compounds read low",0.971
same,normalized growth,"locus YBL061C, strain skt5, active compounds read low",0.974
same,normalized growth,"locus YBR009C, strain hhf1, active compounds read low",0.966
same,normalized growth,"locus YBR021W, strain FUR4, active compounds read low",1.06
same,normalized growth,"locus YBR023C, strain chs3, active compounds read low",0.979
same,normalized growth,"locus YBR171W, strain sec66, active compounds read low",0.977
same,normalized growth,"locus YBR229C, strain ROT2, active compounds read low",0.952
same,normalized growth,"locus YBR231C, strain swc5, active compounds read low",0.966
same,normalized growth,"locus YBR279W, strain paf1, active compounds read low",0.947
same,normalized growth,"locus YCL011C, strain gbp2, active compounds read low",0.981
same,normalized growth,"locus YCL016C, strain dcc1, active compounds read low",0.943
same,normalized growth,"locus YCL029C, strain bik1, active compounds read low",0.664 (active)
same,normalized growth,"locus YCL069W, strain vba3, active compounds read low",0.959
same,normalized growth,"locus YCR088W, strain abp1, active compounds read low",0.954
same,normalized growth,"locus YDL005C, strain med2, active compounds read low",0.99
same,normalized growth,"locus YDL035C, strain GPR1, active compounds read low",0.703 (active)
same,normalized growth,"locus YDL040C, strain nat1, active compounds read low",0.969
same,normalized growth,"locus YDL074C, strain BRE1, active compounds read low",0.822
same,normalized growth,"locus YDL101C, strain DUN1, active compounds read low",0.93
same,normalized growth,"locus YDL134C, strain PPH21, active compounds read low",0.776 (active)
same,normalized growth,"locus YDL185W, strain tfp1, active compounds read low",0.853 (active)
same,normalized growth,"locus YDL192W, strain arf1, active compounds read low",0.922
same,normalized growth,"locus YDR001C, strain nth1, active compounds read low",0.953
same,normalized growth,"locus YDR069C, strain doa4, active compounds read low",0.974
same,normalized growth,"locus YDR101C, strain arx1, active compounds read low",0.886 (active)
same,normalized growth,"locus YDR137W, strain rgp1, active compounds read low",0.997
same,normalized growth,"locus YDR159W, strain sac3, active compounds read low",1.02
same,normalized growth,"locus YDR162C, strain NBP2, active compounds read low",0.706 (active)
same,normalized growth,"locus YDR195W, strain ref2",1.04
same,normalized growth,"locus YDR297W, strain sur2, active compounds read low",0.954
same,normalized growth,"locus YDR318W, strain mcm21, active compounds read low",0.885 (active)
same,normalized growth,"locus YDR334W, strain swr1, active compounds read low",0.957
same,normalized growth,"locus YDR335W, strain msn5, active compounds read low",0.983
same,normalized growth,"locus YDR388W, active compounds read low",0.859 (active)
same,normalized growth,"locus YDR392W, strain spt3, active compounds read low",0.965
same,normalized growth,"locus YDR502C, strain sam2, active compounds read low",0.801 (active)
same,normalized growth,"locus YEL003W, strain gim4, active compounds read low",0.956
same,normalized growth,"locus YEL037C, strain rad23, active compounds read low",0.965
same,normalized growth,"locus YEL061C, strain CIN8 (second series), active compounds read low",0.946
same,normalized growth,"locus YEL061C, strain CIN8, active compounds read low",0.766 (active)
same,normalized growth,"locus YER015W, strain faa2, active compounds read low",0.97
same,normalized growth,"locus YER016W, strain bim1, active compounds read low",0.953
same,normalized growth,"locus YER110C, active compounds read low",0.967
same,normalized growth,"locus YER111C, strain swi4, active compounds read low",0.939
same,normalized growth,"locus YER155C, strain BEM2 (second series), active compounds read low",0.939
same,normalized growth,"locus YER155C, strain BEM2, active compounds read low",0.937
same,normalized growth,"locus YER167W, strain BCK2, active compounds read low",0.756 (active)
same,normalized growth,"locus YFR010W, strain ubp6, active compounds read low",0.97
same,normalized growth,"locus YGL078C, strain dbp3, active compounds read low",0.898 (active)
same,normalized growth,"locus YGL086W, strain mad1, active compounds read low",0.856 (active)
same,normalized growth,"locus YGL167C, strain pmr1, active compounds read low",0.986
same,normalized growth,"locus YGL173C, strain kem1, active compounds read low",0.96
same,normalized growth,"locus YGL227W, strain vid30, active compounds read low",0.975
same,normalized growth,"locus YGL240W, strain doc1, active compounds read low",1.01
same,normalized growth,"locus YGL248W, strain PDE1, active compounds read low",0.845 (active)
same,normalized growth,"locus YGL253W, strain hxk2, active compounds read low",0.94
same,normalized growth,"locus YGR135W, strain pre9, active compounds read low",0.872 (active)
same,normalized growth,"locus YGR252W, strain gcn5, active compounds read low",0.94
same,normalized growth,"locus YHR013C, strain ard1, active compounds read low",0.988
same,normalized growth,"locus YHR027C, strain rpn1, active compounds read low",0.954
same,normalized growth,"locus YHR030C, strain SLT2, active compounds read low",0.906 (active) and 0.85 (active)
same,normalized growth,"locus YHR079C, strain IRE1 (second series), active compounds read low",0.857 (active)
same,normalized growth,"locus YHR079C, strain IRE1, active compounds read low",0.832 (active)
same,normalized growth,"locus YHR094C, strain hxt1, active compounds read low",0.925
same,normalized growth,"locus YHR129C, strain ARP1, active compounds read low",0.895 (active)
same,normalized growth,"locus YHR142W, strain chs7, active compounds read low",0.974
same,normalized growth,"locus YHR200W, strain rpn10, active compounds read low",0.864 (active)
same,normalized growth,"locus YIL066C, strain RNR3, active compounds read low",0.827 (active)
same,normalized growth,"locus YIL073C, strain SPO22, active compounds read low",0.662 (active)
same,normalized growth,"locus YIL125W, strain kgd1, active compounds read low",0.88 (active)
same,normalized growth,"locus YIR030C, strain dcg1, active compounds read low",0.889 (active)
same,normalized growth,"locus YJL092W, strain hpr5, active compounds read low",0.946
same,normalized growth,"locus YJL095W, strain BCK1 (second series), active compounds read low",0.979
same,normalized growth,"locus YJL095W, strain BCK1, active compounds read low",0.79 (active) and 0.852 (active)
same,normalized growth,"locus YJL115W, strain asf1, active compounds read low",0.926
same,normalized growth,"locus YJL129C, strain trk1, active compounds read low",1.08
same,normalized growth,"locus YJL134W, strain LCB3, active compounds read low",0.924 (active)
same,normalized growth,"locus YJL154C, strain vps35, active compounds read low",0.949
same,normalized growth,"locus YJL164C, strain tpk1, active compounds read low",0.963
same,normalized growth,"locus YJL166W, strain qcr8, active compounds read low",0.993
same,normalized growth,"locus YJL168C, strain set2, active compounds read low",0.915 (active)
same,normalized growth,"locus YJL187C, strain SWE1 (second series), active compounds read low",0.819 (active)
same,normalized growth,"locus YJL187C, strain SWE1, active compounds read low",0.995
same,normalized growth,"locus YJR043C, strain POL32, active compounds read low",0.687 (active)
same,normalized growth,"locus YJR066W, strain TOR1, active compounds read low",0.773 (active)
